From PubChem BioAssay (Tox21)
“And” between values parts separate entries of the source, which are not always exact repeats. Identical values can stand only once. Records with an inconclusive call do not appear. Unmarked numbers belong to inactive results. The source made the active and inactive calls. Unless noted, calls come from the whole dose curve; as a rule, active = well fitted curve in the direction sought with a large enough effect in the repeat runs; inconclusive = weak or mixed curves; inactive = no such curve, though single readings can be large; an effect the other way counts as inactive or inconclusive.

test system: not listed separately; assay: qHTS assay to identify small molecule antagonists of the retinoic acid receptor (RAR) signaling pathway (AID 1159552; note: nearly all actives have a fitted effect of over 50% in size; note: potency is the fitted concentration of half-maximal effect); conditions: C3RL4 RARE luciferase reporter, retinol-stimulated, 6 h; series mostly up to 92.4 µM; activity, negative = inhibition: at the top concentration
How it was run: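 Cells of the C3RL4 line were seeded, incubated overnight, then dosed with compounds in DMSO followed immediately by retinol (1 uM final). Six hours later luciferase detection reagent went in; signal was measured after 30 min at RT.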
% is set by controls: 0 for no effect and ±100 for the full control effect.

| SMILES | activity, negative = inhibition | Potency |
| --- | --- | --- |
| CC(C)(C)NCC(O)c1cc(O)cc(O)c1 (centres undefined) | 1.02% [at 42.5 µM] | – |
| CCCCCCCCCCCCCC[P+](CCCC)(CCCC)CCCC | – | 9.63 µM (active) and 9.69 µM (active) |
| C/C=C/c1ccc(OCC)c(O)c1 | – | inactive |
| Cc1ccnc2c1NC(=O)c1cccnc1N2C1CC1 | – | inactive |
| COC(c1ccccc1)(c1ccccc1)[C@H](Oc1nc(C)cc(C)n1)C(=O)O | -1.64% [at 42.5 µM] | – |
| CCC(C)(Oc1ccc(C2(c3ccc(OC(C)(CC)C(=O)O)cc3)CCCCC2)cc1)C(=O)O (centres undefined) | 2.85% [at 42.5 µM] | – |
| CNC1(C)C2CCC(C2)C1(C)C (centres undefined) | 4.58% [at 42.5 µM] | – |
| CCC[C@H](N[C@@H](C)C(=O)N1[C@H](C(=O)O)C[C@@H]2CCCC[C@@H]21)C(=O)OCC | – | inactive |
| CCCOC(=O)c1cc(O)c(O)c(O)c1 | – | inactive |
| CCc1cc(C(C)(C)C)c(O)c(C(C)(C)C)c1 | – | inactive |
| CC(C)(c1ccccc1)c1ccc(Nc2ccc(C(C)(C)c3ccccc3)cc2)cc1 | 2.45% | – |
| c1ccc2n[nH]nc2c1 | – | inactive |
| Nc1nc2ccccc2[nH]1 | – | inactive |
| c1ccc2c(c1)-c1cccc3c1c-2cc1ccccc13 | – | inactive |
| NC(Cc1ccc(Cl)cc1)C(=O)O (centres undefined) | 4.68% [at 0.349 µM] | – |
| Oc1c(Cl)cc(Cl)c(Cl)c1Cc1c(O)c(Cl)cc(Cl)c1Cl | – | 24.3 µM (active) and 15 µM (active) |
| CN1C(=O)c2ccc([N+](=O)[O-])cc2C1=O | -2.48% | – |
| Cc1cc(OCCOCC[N+](C)(C)Cc2ccccc2)ccc1C(C)(C)CC(C)(C)C | – | 48.3 µM (active) and 29.8 µM (active) |
| O=C(O)c1cccc(C(=O)O)c1 | – | inactive |
| COc1ccc(COC(C)=O)cc1 | – | inactive |
| CCc1ccc(C(c2ccc(CC)cc2)C(Cl)Cl)cc1 | -0.718% | – |
| Oc1ccc(Cl)cc1Cc1cc(Cl)ccc1O | – | 31.2 µM (active) and 27.3 µM (active) |
| COC(=O)/C=C/c1ccccc1 | – | inactive |
| Nc1ccc(O)cc1 | – | inactive |
| CC1=CC(=O)c2ccccc2C1=O | – | 30.6 µM (active) |
| COC(=O)c1cccc(C(=O)OC)c1 | – | inactive |

test system: not listed separately; assay: qHTS assay to identify small molecule agonists of the retinoic acid receptor (RAR) signaling pathway (AID 1159553); conditions: C3RL4 RARE luciferase reporter, agonist, 6 h; series mostly up to 73.3 µM; activation: at the top concentration; note: potency is the fitted concentration of half-maximal effect
How it was run: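 Reporter readout comes from luciferase under RARE control in C3RL4 cells; compound exposure lasts 6 hr at 37 C in 5% CO2, and luminescence is recorded following a 30 min room-temperature incubation with reagent.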

| SMILES | activation | Potency |
| --- | --- | --- |
| CC(C)(C)NCC(O)c1cc(O)cc(O)c1 (centres undefined) | 0.46% | – |
| C/C=C/c1ccc(OCC)c(O)c1 | – | 54.5 µM (active) |
| Cc1ccnc2c1NC(=O)c1cccnc1N2C1CC1 | – | inactive |
| COC(c1ccccc1)(c1ccccc1)[C@H](Oc1nc(C)cc(C)n1)C(=O)O | 1.11% | – |
| CCC(C)(Oc1ccc(C2(c3ccc(OC(C)(CC)C(=O)O)cc3)CCCCC2)cc1)C(=O)O (centres undefined) | -0.0376% | – |
| CNC1(C)C2CCC(C2)C1(C)C (centres undefined) | -0.352% | – |
| CCC[C@H](N[C@@H](C)C(=O)N1[C@H](C(=O)O)C[C@@H]2CCCC[C@@H]21)C(=O)OCC | 9.47% | – |
| CCc1cc(C(C)(C)C)c(O)c(C(C)(C)C)c1 | – | inactive |
| CCCCCCCCCCCC[N+](C)(C)C | -9.13% | – |
| CC(C)(c1ccccc1)c1ccc(Nc2ccc(C(C)(C)c3ccccc3)cc2)cc1 | – | inactive |
| c1ccc2n[nH]nc2c1 | 0.736% | – |
| Nc1nc2ccccc2[nH]1 | – | inactive |
| NC(Cc1ccc(Cl)cc1)C(=O)O (centres undefined) | 0.724% [at 0.756 µM] | – |
| Oc1c(Cl)cc(Cl)c(Cl)c1Cc1c(O)c(Cl)cc(Cl)c1Cl | 4.96% | – |
| CN1C(=O)c2ccc([N+](=O)[O-])cc2C1=O | -1.13% | – |
| O=C(O)c1cccc(C(=O)O)c1 | – | inactive |
| COc1ccc(COC(C)=O)cc1 | – | inactive |
| CCc1ccc(C(c2ccc(CC)cc2)C(Cl)Cl)cc1 | – | inactive |
| Oc1ccc(Cl)cc1Cc1cc(Cl)ccc1O | – | inactive |
| COC(=O)/C=C/c1ccccc1 | -1.49% | – |
| Nc1ccc(O)cc1 | – | 20.1 µM (active) |
| CC1=CC(=O)c2ccccc2C1=O | 5.77% | – |
| Nc1cc(Cl)c(-c2cc(Cl)c(N)cc2Cl)cc1Cl | – | inactive |
| COC(=O)c1cccc(C(=O)OC)c1 | – | inactive |

test system: not listed separately; assay: qHTS assay to identify small molecule antagonists of the estrogen related receptor (ERR) signaling pathway - cell viability counter screen (AID 1224818); conditions: ERR reporter cell line viability counter screen; series mostly up to 46.1 µM; viability change, negative = cytotoxic: at the top concentration;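 note: viability measured after 17.5 h of compound exposure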
How it was run: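 After a 6 h pre-incubation, ERR cells were dosed by pin tool with compounds, positive/negative controls or DMSO alone. Following 17.5 h at 37 C and 30 min with CellTiter-Fluor, fluorescence was recorded.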

| SMILES | viability change, negative = cytotoxic |
| --- | --- |
| CC(C)(C)NCC(O)c1cc(O)cc(O)c1 (centres undefined) | 14.9% |
| NC(=Nc1ccccc1)Nc1ccccc1 | 0.356% [at 92.2 µM] |
| CNC1(C)C2CCC(C2)C1(C)C (centres undefined) | 1.2% |
| NC(Cc1ccc(Cl)cc1)C(=O)O (centres undefined) | 13.2% |

test system: not listed separately; assay: qHTS assay to identify small molecule antagonists of the estrogen related receptor (ERR) signaling pathway (AID 1224819;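 note: luminescence from an ERR-driven luciferase reporter measured with One-Glo reagent; nearly all actives have a fitted effect of over 50% in size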); conditions: ERR reporter cell line, luciferase inhibition; series mostly up to 46.1 µM; activity change, negative = inhibition: at the top concentration
How it was run: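 Luminescence readout (One-Glo, 30 min, RT) of ERR cell line after 18 h compound exposure at 37 C; cells seeded 2,000/well, pre-incubated 6 h, compounds pinned from DMSO stocks.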

| SMILES | activity change, negative = inhibition |
| --- | --- |
| NC(=Nc1ccccc1)Nc1ccccc1 | 26.5% [at 92.2 µM] |
| CNC1(C)C2CCC(C2)C1(C)C (centres undefined) | 17.6% |
| NC(Cc1ccc(Cl)cc1)C(=O)O (centres undefined) | 8.82% |

test system: estrogen-related receptor alpha (ERRalpha) with PGC-1alpha coactivator, human; assay: qHTS assay to identify small molecule antagonists of the estrogen related receptor signaling pathway with the pleiotropic PPARgamma coactivator (PGC) (AID 1224821; calls by dose curve;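 note: lower luminescence signal means antagonism of PGC/ERR signalling; nearly all actives have a fitted effect of over 50% in size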); conditions: ERR/PGC reporter cell line, luciferase, antagonist mode; series mostly up to 46.1 µM; activity change, negative = inhibition: at the top concentration
How it was run: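 PGC/ERR reporter cell line, plated 6 h before compound addition, then exposed 18 h at 37 °C. Luciferase activity read by luminescence 30 min after One-Glo addition; decrease indicates antagonism.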

| SMILES | activity change, negative = inhibition |
| --- | --- |
| NC(=Nc1ccccc1)Nc1ccccc1 | 146% [at 92.2 µM] |
| CNC1(C)C2CCC(C2)C1(C)C (centres undefined) | 17.3% |
| NC(Cc1ccc(Cl)cc1)C(=O)O (centres undefined) | 0.636% |

test system: not listed separately; assay: qHTS assay to identify small molecule antagonists of the estrogen related receptor signaling pathway with the pleiotropic PPARgamma coactivator (PGC) cell viability counter screen (AID 1224822;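 note: viability read after 17.5 h compound exposure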); conditions: ERR/PGC reporter cell line viability counter screen; series mostly up to 46.1 µM; viability change, negative = cytotoxic: at the top concentration
How it was run: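 PGC/ERR cells were plated at 2,000 per well and allowed 6 h to settle before compound addition. Following 17.5 h at 37 C, CellTiter-Fluor reagent was added and fluorescence was read 30 min later.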

| SMILES | viability change, negative = cytotoxic |
| --- | --- |
| CC(C)(C)NCC(O)c1cc(O)cc(O)c1 (centres undefined) | 10.4% |
| NC(=Nc1ccccc1)Nc1ccccc1 | -6.74% [at 92.2 µM] |
| CNC1(C)C2CCC(C2)C1(C)C (centres undefined) | 17.6% |
| NC(Cc1ccc(Cl)cc1)C(=O)O (centres undefined) | 5.06% |
